Measured values: PMC7862700, “An all-to-all approach to the identification of sequence-specific readers for epigenetic DNA modifications on cytosine”

How the values were obtained:
Experiment in all cases: DAPPL (digital affinity profiling via proximity ligation, sequencing); 10 mM Tris-HCl pH 7.5, 50 mM NaCl, 1 mM DTT, 4% glycerol, room temperature, 30 min; GST-TFs on glutathione beads, 16-mer random dsDNA library, 0.1% formaldehyde crosslink after washing; high values mean tight binding
Settings in all cases: protein: recombinant; tags: N-terminal GST; dsDNA, one strand shown
FLI1 = target: T1, FLI1 (Homo sapiens, UniProt Q01543 1-452)
T1 sequence: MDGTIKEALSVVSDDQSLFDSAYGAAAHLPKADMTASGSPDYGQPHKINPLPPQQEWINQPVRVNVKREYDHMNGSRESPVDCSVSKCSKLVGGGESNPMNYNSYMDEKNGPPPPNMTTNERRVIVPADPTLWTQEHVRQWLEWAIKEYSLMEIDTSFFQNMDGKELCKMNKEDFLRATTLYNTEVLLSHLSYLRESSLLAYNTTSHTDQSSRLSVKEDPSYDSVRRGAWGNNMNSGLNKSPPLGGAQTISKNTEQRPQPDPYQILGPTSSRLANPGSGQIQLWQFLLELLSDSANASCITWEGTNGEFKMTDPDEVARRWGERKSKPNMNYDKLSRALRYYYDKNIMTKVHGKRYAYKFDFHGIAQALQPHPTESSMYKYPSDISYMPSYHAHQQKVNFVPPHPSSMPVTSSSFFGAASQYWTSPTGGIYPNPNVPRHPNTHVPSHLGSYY
How it was run: (§1)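 Yeast served to express human transcription factors as GST fusions, which were then captured on glutathione beads and labelled with DNA barcodes. Pooled with a tag-only sample, they were incubated with 200 nmole of a 16-mer random double-stranded DNA library for 30 min at room temperature in Tris/NaCl/DTT/glycerol buffer, washed, crosslinked with 0.1% formaldehyde, ligated by proximity, amplified by PCR and sequenced. Dividing each hexamer's read frequency for a factor by its frequency for the tag-only sample gives the binding signal.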

GABPA = target: T2, GABPA (Homo sapiens, UniProt Q06546 1-454)
T2 sequence: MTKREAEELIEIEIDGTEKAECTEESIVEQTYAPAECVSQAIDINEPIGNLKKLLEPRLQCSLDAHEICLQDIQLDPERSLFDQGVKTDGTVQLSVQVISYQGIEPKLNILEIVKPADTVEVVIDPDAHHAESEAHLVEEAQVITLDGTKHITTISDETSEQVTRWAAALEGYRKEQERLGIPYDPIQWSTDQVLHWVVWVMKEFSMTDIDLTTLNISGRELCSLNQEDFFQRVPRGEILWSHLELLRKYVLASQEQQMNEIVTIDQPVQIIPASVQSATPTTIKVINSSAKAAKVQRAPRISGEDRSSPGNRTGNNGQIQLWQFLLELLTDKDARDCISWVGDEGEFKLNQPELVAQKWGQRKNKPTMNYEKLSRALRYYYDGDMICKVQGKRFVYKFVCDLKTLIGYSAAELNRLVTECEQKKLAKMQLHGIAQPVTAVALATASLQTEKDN
How it was run: as §1

EHF = target: T3, EHF (Homo sapiens, UniProt Q9NZC4 1-300)
T3 sequence: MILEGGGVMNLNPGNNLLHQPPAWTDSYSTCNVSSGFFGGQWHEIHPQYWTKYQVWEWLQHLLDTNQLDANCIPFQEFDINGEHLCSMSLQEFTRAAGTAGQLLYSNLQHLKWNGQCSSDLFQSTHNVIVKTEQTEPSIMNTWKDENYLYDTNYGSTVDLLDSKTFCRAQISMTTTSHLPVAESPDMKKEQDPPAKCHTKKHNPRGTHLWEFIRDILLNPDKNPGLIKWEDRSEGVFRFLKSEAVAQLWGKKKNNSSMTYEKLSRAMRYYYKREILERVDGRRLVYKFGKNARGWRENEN
How it was run: as §1

ELK3 = target: T4, ELK3 (Homo sapiens, UniProt P41970 1-407)
T4 sequence: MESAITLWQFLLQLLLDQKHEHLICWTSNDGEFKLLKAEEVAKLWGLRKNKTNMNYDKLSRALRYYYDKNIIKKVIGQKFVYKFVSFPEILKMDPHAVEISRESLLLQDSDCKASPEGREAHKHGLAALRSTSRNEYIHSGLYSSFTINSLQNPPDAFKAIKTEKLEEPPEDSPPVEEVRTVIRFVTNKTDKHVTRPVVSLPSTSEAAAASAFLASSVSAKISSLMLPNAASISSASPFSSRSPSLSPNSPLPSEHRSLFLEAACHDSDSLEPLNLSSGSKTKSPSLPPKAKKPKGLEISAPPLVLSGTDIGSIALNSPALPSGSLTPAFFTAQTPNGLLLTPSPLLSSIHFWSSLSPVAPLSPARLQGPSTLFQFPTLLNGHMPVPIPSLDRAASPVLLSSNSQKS
How it was run: as §1

ELF4 = ELF4 (Homo sapiens, UniProt Q99607 1-663)
How it was run: as §1

ELF3 = target: T5, ELF3 (Homo sapiens, UniProt P78545 1-371)
T5 sequence: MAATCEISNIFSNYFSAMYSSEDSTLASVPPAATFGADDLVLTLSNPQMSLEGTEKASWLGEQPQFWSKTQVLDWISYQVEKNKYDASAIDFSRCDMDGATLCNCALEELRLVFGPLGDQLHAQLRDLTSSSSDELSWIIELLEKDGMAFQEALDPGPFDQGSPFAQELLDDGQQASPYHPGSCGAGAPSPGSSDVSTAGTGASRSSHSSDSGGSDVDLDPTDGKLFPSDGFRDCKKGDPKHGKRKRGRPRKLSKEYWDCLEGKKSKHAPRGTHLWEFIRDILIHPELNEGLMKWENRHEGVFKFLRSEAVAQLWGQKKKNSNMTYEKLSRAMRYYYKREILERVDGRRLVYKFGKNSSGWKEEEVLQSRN
How it was run: as §1

ETV1 = ETV1 (Homo sapiens, UniProt P50549 1-477)
How it was run: as §1

ETV3L = target: T6, ETV3L (Homo sapiens, UniProt Q6ZN32 1-361)
T6 sequence: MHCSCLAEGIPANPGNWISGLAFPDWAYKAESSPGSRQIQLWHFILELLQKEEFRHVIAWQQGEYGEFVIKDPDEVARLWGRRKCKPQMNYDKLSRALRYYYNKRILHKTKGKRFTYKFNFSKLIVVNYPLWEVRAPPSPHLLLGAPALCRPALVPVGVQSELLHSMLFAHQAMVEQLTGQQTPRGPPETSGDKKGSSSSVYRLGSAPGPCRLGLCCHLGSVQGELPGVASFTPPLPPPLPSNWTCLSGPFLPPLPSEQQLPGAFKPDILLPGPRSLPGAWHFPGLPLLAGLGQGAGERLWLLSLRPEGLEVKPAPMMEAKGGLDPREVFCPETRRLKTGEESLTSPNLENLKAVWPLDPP
How it was run: as §1

ETV6 = ETV6 (Homo sapiens, UniProt P41212 1-452)
How it was run: as §1

ELK1 = target: T7, ELK1 (Homo sapiens, UniProt P19419 1-428)
T7 sequence: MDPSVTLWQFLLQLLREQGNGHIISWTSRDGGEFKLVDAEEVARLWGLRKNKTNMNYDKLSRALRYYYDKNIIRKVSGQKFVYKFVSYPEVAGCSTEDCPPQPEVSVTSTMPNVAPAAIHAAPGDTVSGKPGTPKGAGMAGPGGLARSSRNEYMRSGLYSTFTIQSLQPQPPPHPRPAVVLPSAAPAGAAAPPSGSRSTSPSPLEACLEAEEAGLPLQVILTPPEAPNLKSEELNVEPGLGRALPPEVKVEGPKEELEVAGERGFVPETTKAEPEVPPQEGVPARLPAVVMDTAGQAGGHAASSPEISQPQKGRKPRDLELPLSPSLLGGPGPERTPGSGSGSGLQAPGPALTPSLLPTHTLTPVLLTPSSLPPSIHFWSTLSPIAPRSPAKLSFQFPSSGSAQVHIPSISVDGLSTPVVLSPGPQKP
How it was run: as §1

ELF1 = ELF1 (Homo sapiens, UniProt P32519 1-619)
How it was run: as §1

SPIB = SPIB (Homo sapiens, UniProt Q01892 1-262)
How it was run: as §1

ETV2 = target: T8, ETV2 (Homo sapiens, UniProt O00321 1-342)
T8 sequence: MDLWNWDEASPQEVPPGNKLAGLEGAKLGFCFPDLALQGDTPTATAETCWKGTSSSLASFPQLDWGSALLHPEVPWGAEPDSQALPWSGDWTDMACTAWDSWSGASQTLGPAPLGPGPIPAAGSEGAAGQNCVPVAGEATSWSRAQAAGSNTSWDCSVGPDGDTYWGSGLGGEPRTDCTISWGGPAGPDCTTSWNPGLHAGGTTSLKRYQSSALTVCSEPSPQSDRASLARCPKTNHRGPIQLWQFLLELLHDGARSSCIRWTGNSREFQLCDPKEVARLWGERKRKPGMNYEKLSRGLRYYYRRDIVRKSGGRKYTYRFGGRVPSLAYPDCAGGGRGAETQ
How it was run: as §1

ERF = target: T9, ERF (Homo sapiens, UniProt P50548 1-548)
T9 sequence: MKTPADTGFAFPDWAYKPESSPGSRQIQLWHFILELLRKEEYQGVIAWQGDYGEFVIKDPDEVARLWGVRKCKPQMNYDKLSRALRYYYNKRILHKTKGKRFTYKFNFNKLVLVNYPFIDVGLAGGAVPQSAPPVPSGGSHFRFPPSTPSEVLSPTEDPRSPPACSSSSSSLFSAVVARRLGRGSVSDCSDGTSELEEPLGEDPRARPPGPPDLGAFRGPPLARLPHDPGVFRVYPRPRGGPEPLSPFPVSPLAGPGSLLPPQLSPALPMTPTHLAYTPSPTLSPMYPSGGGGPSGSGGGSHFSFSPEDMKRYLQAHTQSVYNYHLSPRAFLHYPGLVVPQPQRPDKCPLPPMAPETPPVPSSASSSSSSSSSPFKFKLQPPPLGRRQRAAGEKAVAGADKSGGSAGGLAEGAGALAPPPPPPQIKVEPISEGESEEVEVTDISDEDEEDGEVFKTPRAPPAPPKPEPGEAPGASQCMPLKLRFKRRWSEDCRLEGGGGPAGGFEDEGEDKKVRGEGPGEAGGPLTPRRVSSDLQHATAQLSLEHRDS
How it was run: as §1

ETV7 = target: T10, ETV7 (Homo sapiens, UniProt Q9Y603 1-341)
T10 sequence: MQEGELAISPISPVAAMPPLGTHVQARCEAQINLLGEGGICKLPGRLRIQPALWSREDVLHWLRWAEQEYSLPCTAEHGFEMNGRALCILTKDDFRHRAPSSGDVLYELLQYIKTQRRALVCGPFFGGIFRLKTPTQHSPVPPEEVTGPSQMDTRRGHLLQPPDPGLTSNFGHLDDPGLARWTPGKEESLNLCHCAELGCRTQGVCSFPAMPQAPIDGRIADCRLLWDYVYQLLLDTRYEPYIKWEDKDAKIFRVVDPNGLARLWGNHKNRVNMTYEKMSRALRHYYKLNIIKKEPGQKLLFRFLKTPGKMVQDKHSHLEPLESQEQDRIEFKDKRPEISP
How it was run: as §1

ELF4, sequence (Q99607 whole entry): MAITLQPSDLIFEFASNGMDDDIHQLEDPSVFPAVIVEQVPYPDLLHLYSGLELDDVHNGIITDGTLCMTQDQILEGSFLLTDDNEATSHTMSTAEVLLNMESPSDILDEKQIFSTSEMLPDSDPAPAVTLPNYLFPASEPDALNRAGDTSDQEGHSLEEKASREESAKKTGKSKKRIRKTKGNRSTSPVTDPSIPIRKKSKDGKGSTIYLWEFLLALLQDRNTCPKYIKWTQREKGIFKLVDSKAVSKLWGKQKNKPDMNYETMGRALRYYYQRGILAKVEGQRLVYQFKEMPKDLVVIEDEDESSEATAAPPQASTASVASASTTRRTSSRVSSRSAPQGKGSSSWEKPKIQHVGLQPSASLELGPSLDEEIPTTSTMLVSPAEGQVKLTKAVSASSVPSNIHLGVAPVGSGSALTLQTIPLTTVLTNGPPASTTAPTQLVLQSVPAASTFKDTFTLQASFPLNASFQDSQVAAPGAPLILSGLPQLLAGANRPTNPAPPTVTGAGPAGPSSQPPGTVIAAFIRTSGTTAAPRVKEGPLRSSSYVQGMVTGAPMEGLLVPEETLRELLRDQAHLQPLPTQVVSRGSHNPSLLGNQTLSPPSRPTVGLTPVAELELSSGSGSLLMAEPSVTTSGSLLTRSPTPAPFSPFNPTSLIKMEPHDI
ELF1, sequence (P32519 whole entry): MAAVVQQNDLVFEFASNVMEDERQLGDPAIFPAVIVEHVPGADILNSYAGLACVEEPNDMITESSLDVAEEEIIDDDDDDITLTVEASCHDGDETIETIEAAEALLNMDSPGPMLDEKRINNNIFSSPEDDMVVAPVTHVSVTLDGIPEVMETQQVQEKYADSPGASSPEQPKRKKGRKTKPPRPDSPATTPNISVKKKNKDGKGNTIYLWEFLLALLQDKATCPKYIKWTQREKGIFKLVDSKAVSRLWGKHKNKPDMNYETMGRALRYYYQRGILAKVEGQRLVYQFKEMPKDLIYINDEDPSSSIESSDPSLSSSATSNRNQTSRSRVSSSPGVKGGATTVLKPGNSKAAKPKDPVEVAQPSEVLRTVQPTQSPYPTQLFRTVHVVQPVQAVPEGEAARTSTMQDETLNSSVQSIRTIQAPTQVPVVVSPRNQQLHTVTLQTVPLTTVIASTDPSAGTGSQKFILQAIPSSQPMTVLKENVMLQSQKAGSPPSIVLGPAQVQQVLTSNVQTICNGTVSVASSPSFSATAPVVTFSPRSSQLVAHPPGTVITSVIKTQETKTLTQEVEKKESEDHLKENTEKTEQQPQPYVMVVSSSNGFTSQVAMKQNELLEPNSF
SPIB, sequence (Q01892 whole entry): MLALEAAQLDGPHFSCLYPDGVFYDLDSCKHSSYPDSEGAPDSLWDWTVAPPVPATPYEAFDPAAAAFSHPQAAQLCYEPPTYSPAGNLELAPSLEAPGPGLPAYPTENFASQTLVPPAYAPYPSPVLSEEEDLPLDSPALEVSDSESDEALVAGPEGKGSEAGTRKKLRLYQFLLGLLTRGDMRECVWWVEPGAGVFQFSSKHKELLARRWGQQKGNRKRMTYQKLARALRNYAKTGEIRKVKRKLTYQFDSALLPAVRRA
ETV1, sequence (P50549 whole entry): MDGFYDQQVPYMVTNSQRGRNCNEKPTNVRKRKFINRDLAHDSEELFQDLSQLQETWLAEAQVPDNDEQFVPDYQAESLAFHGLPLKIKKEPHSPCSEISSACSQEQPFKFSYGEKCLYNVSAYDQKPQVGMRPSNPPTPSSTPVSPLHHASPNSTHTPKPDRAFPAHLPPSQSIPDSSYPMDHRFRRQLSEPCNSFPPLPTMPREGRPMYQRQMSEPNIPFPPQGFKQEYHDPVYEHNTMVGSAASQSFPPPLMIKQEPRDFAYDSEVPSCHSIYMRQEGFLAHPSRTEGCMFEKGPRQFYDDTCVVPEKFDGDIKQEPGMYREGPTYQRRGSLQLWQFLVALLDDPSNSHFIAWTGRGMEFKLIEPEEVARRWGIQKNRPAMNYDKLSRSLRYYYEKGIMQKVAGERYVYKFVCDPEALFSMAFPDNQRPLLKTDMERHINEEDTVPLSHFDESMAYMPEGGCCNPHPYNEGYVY
ETV6, sequence (P41212 whole entry): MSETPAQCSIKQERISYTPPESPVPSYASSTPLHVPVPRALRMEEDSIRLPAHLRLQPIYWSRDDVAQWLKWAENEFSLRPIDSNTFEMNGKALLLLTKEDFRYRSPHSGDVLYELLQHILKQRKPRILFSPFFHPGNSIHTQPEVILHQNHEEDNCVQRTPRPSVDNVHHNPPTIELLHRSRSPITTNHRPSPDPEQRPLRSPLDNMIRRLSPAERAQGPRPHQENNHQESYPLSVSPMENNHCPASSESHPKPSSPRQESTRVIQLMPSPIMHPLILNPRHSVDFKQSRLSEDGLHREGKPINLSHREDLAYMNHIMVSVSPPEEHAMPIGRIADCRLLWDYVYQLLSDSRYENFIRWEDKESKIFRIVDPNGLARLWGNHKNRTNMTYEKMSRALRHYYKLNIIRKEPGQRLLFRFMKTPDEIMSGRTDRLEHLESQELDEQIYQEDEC

GACGAC
binding signal (FLI1): 1.01 fold enrichment (6-mer frequency, TF over GST control) | binding signal (GABPA): 1.05 fold enrichment (6-mer frequency, TF over GST control) | binding signal (EHF): 1.06 fold enrichment (6-mer frequency, TF over GST control) | binding signal (ELK3): 1.03 fold enrichment (6-mer frequency, TF over GST control) | binding signal (ELF4): 1.03 fold enrichment (6-mer frequency, TF over GST control) | binding signal (ELF3): 1.06 fold enrichment (6-mer frequency, TF over GST control) | binding signal (ETV1): 1.02 fold enrichment (6-mer frequency, TF over GST control) | binding signal (ETV3L): 1.03 fold enrichment (6-mer frequency, TF over GST control) | binding signal (ETV6): 1.08 fold enrichment (6-mer frequency, TF over GST control)

CGGCCC
binding signal (FLI1): 1.05 fold enrichment (6-mer frequency, TF over GST control) | binding signal (ELK1): 1.03 fold enrichment (6-mer frequency, TF over GST control) | binding signal (ELF1): 1.01 fold enrichment (6-mer frequency, TF over GST control) | binding signal (SPIB): 1.07 fold enrichment (6-mer frequency, TF over GST control) | binding signal (ELF4): 1.03 fold enrichment (6-mer frequency, TF over GST control) | binding signal (ETV2): 1.19 fold enrichment (6-mer frequency, TF over GST control) | binding signal (ERF): 1.01 fold enrichment (6-mer frequency, TF over GST control) | binding signal (ETV7): 1.05 fold enrichment (6-mer frequency, TF over GST control)
